Rows were chosen to be rich in hits. Some 3% of all compounds tested hit in one or more screens of this group.
Rv3671c protease: inhibitors of M. tuberculosis serine protease Rv3671c; inhibition, % at 5.96 µM; 0.048% of 320,000 active; P9WHR9; AID 2606; in the data active = inhibition above about 38%;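 note: extracellular domain of Rv3671c used as enzyme; 0% = enzyme with DMSO and 100% = no enzyme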
Target sequence (P9WHR9 whole entry, looked up, the tested form may be a part): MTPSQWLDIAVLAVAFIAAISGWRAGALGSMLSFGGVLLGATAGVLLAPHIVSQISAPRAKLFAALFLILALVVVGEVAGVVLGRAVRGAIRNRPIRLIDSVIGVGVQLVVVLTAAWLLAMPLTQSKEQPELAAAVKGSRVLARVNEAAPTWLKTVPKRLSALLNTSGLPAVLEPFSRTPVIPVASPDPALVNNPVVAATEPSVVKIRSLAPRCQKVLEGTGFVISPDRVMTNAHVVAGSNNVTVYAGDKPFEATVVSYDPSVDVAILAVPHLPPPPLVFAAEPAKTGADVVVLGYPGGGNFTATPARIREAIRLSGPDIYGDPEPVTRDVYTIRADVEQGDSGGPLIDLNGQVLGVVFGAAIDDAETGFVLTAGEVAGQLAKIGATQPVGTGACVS
BioA inh: BioA (M. tuberculosis) enzyme inhibition | purified M. tuberculosis BioA enzyme, plate reader | inhibition, % at 9.99 µM | 0.096% of 360,000 active | AID 602481; in the data active = inhibition above about 40%
FBA Mtb inh: inhibits M. tuberculosis FBA enzyme; purified M. tuberculosis FBA, fluorescence read-out; inhibition, % at 1 µM; P9WQA3; 2.3% of 360,000 active; in the data active = inhibition above about 27%;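 note: 0% = vehicle and 100% = reference inhibitor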
GDH-TPI counter: GDH-TPI coupled enzyme inhibition counter-screen; GDH-TPI coupled enzyme counterscreen, NADH absorbance; inhibition, % at 4.8 µM; 1.2% of 360,000 active; AID 588335; in the data active = inhibition above about 30%;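 note: 0% = DMSO wells and 100% = wells lacking the enzyme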
FadD28 FP inh: inhibitors of Mycobacterium tuberculosis FadD28 bisubstrate binding; FadD28 bisubstrate probe binding, fluorescence polarization; inhibition, % at 12.5 µM; 0.22% of 360,000 active; in the data active = inhibition above about 8.5%, passing the limit was not always enough
Numbers without * were called inactive; ? = inconclusive; . = no result given; + = active, no number.

SMILES | Rv3671c protease | BioA inh | FBA Mtb inh | GDH-TPI counter | FadD28 FP inh
Oc1c(Br)c(Br)c(Br)c(Br)c1Br | 13.3 | 3.3 | 0.9 | 9.0 | 41.5*
CNC[C@@H]1Oc2cc(C#Cc3ccccc3F)ccc2S(=O)(=O)N([C@@H](C)CO)C[C@H]1C | . | 1.8 | . | . | .
CCN(CC)c1ccc(C=Nc2ccc(C)cc2C)c(O)c1 | 9.9 | . | -1.5 | 28.3 | 1.5
CCC(=O)N1C[C@H](C)[C@H](OC)CN(C)C(=O)c2cc(NC(=O)Nc3ccccc3)ccc2OC[C@H]1C | . | 1.4 | . | . | .
O=C(N/N=C/c1ccc2c(c1)OCO2)c1cc2ccccc2o1 | -7.3 | . | 0.4 | 5.6 | -0.9
CC(C)c1cn(CC[C@H]2CC[C@@H](NC(=O)c3cccc(F)c3)[C@@H](CO)O2)nn1 | . | -0.6 | . | . | .
COc1cccc2c1cc1c(=O)n(CC(=O)N3CCCCCC3)nc(C)n12 | 4.3 | -3.8 | + | 12.6 | -0.4
CNC(=O)C[C@@H]1CC[C@@H]2[C@H](COc3ccc(NC(=O)Nc4ccc(F)c(F)c4)cc3C(=O)N2C)O1 | . | 32.5 | . | . | .
Cc1noc(/C=C/N(C)C)c1S(=O)(=O)N1CCCC(C(=O)Nc2ccc(F)cc2F)C1 (stereo unspecified) | -15.0 | -1.0 | -5.8 | 39.3* | -2.9
COc1ccccc1/C=C/C=N/NC(=O)CC1C(=O)NN=C1C (stereo unspecified) | 6.0 | . | 0.2 | 36.8* | -2.6
COc1ccc(C(=O)NCCN2C(=O)S/C(=C\c3cccnc3)C2=O)c(OC)c1OC | -2.0 | -2.2 | -0.8 | 32.6* | -1.5
CCOC(=O)N1CCN(C(=O)c2cc3c(s2)-c2c(C)cccc2OC3)CC1 | -3.1 | -1.3 | 143.4* | 20.7 | 0.2
CN(C)CC(=O)Nc1ccc2c(c1)[C@H]1C[C@@H](CC(=O)NCc3cc(F)ccc3F)O[C@@H](CO)[C@H]1O2 | . | -0.2 | . | . | .
COc1ccccc1C1C(C(C)=O)=C(O)C(=O)N1c1ccc(O)cc1 (stereo unspecified) | -1.1 | 0.6 | -1.2 | 42.0* | 1.3
C=CS(=O)(=O)c1c2cc(OC)ccc2nc2ccc(OC)cc12 | . | . | 38.2* | 8.6 | -1.8
COc1ccc(/C=N/NC(=O)c2cccnc2)c2ccccc12 | 4.6 | 4.7 | 3.4 | 36.0* | -0.9
CN(C)CCNC(=O)c1cccc(-c2cccc3nccn23)c1 | . | -2.0 | 12.7 | 4.4 | 2.5
Cc1ccc(S(=O)(=O)Nc2cccc3c2O[C@@H](CN(C)C(=O)Nc2ccc(C(F)(F)F)cc2)[C@H](C)CN([C@@H](C)CO)C3=O)cc1 | . | -3.9 | . | . | .
COc1ccc(S(=O)(=O)N(C)C[C@H]2Oc3ccc(NC(=O)C4CCCCC4)cc3CC(=O)N([C@H](C)CO)C[C@H]2C)cc1 | . | -1.1 | . | . | .
C[C@H](CO)N1C[C@H](C)[C@H](CN(C)S(=O)(=O)c2cn(C)cn2)Oc2c(NC(=O)c3nc4ccccc4s3)cccc2C1=O | . | -0.6 | . | . | .
C[C@@H]1CN([C@@H](C)CO)C(=O)c2cc(NS(=O)(=O)c3cn(C)cn3)ccc2O[C@H]1CN(C)Cc1ccc(C(=O)O)cc1 | . | -0.4 | . | . | .
Cc1ccc(NC(=O)CN2C(=O)S/C(=C\c3cc(C)n(C)c3C)C2=O)cc1 | -18.8 | -0.4 | 0.5 | 21.2 | -1.8
O=C(NCc1ccc(Cl)cc1)C1CCN(S(=O)(=O)c2cccnc2)CC1 | -1.9 | -0.3 | -2.2 | -4.3 | -4.8
Nc1nnnn1/N=C/c1ccc(O)cc1 | -12.0 | 1.7 | 6.8 | 15.2 | -3.3
COC(=O)c1ccc(COc2ccc(Cl)cc2)o1 | -3.0 | -0.9 | -0.1 | 2.1 | -1.4
SMILES | Rv3671c protease | BioA inh | FBA Mtb inh | GDH-TPI counter | FadD28 FP inh
COc1ccccc1/C=N/NC(=O)c1cc2c(OC)c(OC)ccc2[nH]1 | . | 0.4 | -1.9 | 34.3* | -3.7
Cc1cccc(Nc2ncc3c(n2)CC(C)CC3=O)c1 (stereo unspecified) | 2.0 | -3.8 | 4.2 | 36.1* | -2.8
COc1cc(/C=N/Nc2nc3ccccc3[nH]2)ccc1O | 11.3 | 2.1 | 2.8 | 49.6* | 2.0
CC(C)CC#Cc1ccc2c(c1)O[C@@H](CN(C)C)[C@@H](C)CN([C@@H](C)CO)S2(=O)=O | . | 3.4 | . | . | .
COc1ccccc1S(=O)(=O)N1CC[C@H]2[C@H](CO)Nc3ccc(-c4ccccc4)cc3[C@H]21 | . | 9.6 | . | . | .
CCOC(=O)c1ccc(N2C(=O)C(O)=C(C(C)=O)C2c2ccc([N+](=O)[O-])cc2)cc1 (stereo unspecified) | 8.5 | 10.7 | -2.6 | 31.8* | -3.5
COc1ccccc1-n1c(SCC(=O)N(C)C2CCS(=O)(=O)C2)nc2ccccc2c1=O (stereo unspecified) | 7.3 | ? | 1.3 | -3.4 | -1.5
COc1ccc(NC(=O)N(C)C[C@H]2Oc3ncc(C#CCC(C)C)cc3C(=O)N([C@@H](C)CO)C[C@@H]2C)cc1 | . | -1.8 | . | . | .
c1ccc(N=Nc2ccc(C3=NCCO3)cc2)cc1 | . | -1.6 | -0.8 | 35.9* | 2.0
